# Screening results from PubChem.
# Rin1-Abl PPI inh – inhibitors of human Rin1-Abl protein interaction | TR-FRET Rin1/Abl binding, biochemical | P00519+Q13671 | inhibition, % at 7.35 µM | 360,000 compounds, 0.4% hits; in the data active = inhibition above about 5%, passing the limit was not always enough
# Hck Nef HTS – human Hck-Nef kinase inhibition. P08631. Recombinant Hck-YEEI plus Nef, Z-Lyte FRET kinase assay. inhibition, % at 20 µM. 220,000 compounds, 0.68% hits;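 active = Hck-Nef kinase inhibition above about 50%, limit read from the data; inactive = inhibition below that limit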
# Target sequence (P08631 whole entry, looked up): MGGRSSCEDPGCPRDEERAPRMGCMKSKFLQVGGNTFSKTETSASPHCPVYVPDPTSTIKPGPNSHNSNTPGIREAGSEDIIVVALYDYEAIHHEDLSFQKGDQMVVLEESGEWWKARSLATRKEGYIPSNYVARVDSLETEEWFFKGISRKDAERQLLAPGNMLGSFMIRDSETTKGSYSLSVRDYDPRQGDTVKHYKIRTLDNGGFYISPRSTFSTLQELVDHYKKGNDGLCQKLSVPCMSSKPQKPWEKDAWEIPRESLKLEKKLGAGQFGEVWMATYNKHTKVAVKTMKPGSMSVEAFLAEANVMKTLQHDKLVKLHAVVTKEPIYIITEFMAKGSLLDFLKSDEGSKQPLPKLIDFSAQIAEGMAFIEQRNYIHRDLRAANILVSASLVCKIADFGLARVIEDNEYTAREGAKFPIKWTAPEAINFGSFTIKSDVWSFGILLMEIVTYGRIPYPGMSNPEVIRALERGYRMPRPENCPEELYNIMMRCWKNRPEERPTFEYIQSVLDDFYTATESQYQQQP
# LYPLA1 counter – LYPLA1 (human) inhibition in PME1 counter-screen | inhibition, % at 5.9 µM | 320,000 compounds, 0.16% hits | AID 2174 | recombinant LYPLA1, FP-Rh probe fluorescence polarization;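 active = inhibition above the mean of all tested compounds plus 3 SD, set per campaign, cut at about 14% in these data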;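 note: inhibitors block serine hydrolase probe labeling of LYPLA1 so polarization falls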
# LYPLA2 counter – LYPLA2 (human) inhibition in PME1 counter-screen; recombinant LYPLA2, FP-Rh probe fluorescence polarization; O95372; inhibition, % at 5.9 µM; 320,000 compounds, 0.38% hits;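 active = inhibition above the screen-wide mean plus 3 SD, limit set per campaign, cut at about 26% in these data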
# PREPL inhibitor – inhibitors of human prolyl oligopeptidase-like enzyme PREPL. Q4J6C6. recombinant PREPL, fluorescence polarization activity-based probe. inhibition, % at 5.96 µM. 320,000 compounds, 0.68% hits; in the data active = inhibition above about 43%
# p97 ATPase inh – human p97 ATPase inhibition; recombinant p97 ATPase, Kinase-Glo ATP luminescence, 3 h; 220,000 compounds, 0.42% hits; inhibition, % at 8 µM; P55072; in the data active = inhibition above about 15%
# p97 inh conf – human p97 ATPase inhibition, confirmation; shares compounds with p97 ATPase inh; recombinant p97 ATPase, Kinase-Glo ATP luminescence; inhibition, % at 8 µM; 760 compounds, 44% hits;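 active = percent inhibition of p97 ATPase above a set limit, the primary screen's mean plus 3 SD, cut at about 15% in these data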
# A number is an active result; - = inactive; . = no result shown. Only some compounds are listed: those with a hit (about 1.7% of all), similar ones and a draw of the others.
SMILES,Rin1-Abl PPI inh,Hck Nef HTS,LYPLA1 counter,LYPLA2 counter,PREPL inhibitor,p97 ATPase inh,p97 inh conf
S=C(Nc1ccc2nsnc2c1)NC1CCCCC1,-,-,-,-,-,15,-
C=CCN(CC=C)C(=S)Nc1ccc2nsnc2c1,-,-,-,-,-,18,-
O=C(NNC(=O)c1cnccn1)c1ccc(Cl)c(Cl)c1,-,.,-,-,-,.,.
Cn1cccc1CC(=O)NNC(=O)Nc1ccc(Cl)cc1,-,-,-,-,-,19,-
Cc1ccccc1-c1nnc2c3ccccc3c(C)nn12,-,-,-,-,-,-,.
CCCCNC(=O)CN(Cc1ccco1)S(=O)(=O)c1ccc(C(C)=O)cc1,-,.,-,-,-,.,.
Cc1ccc(S(=O)(=O)Nc2nc3c(s2)C(=O)CC(C)(C)C3)cc1,-,-,-,-,-,16,-
COc1cccc(NC(=O)C2C3C=CC4(O3)C2C(=O)N(CCCN2CCCCC2)C4C(=O)NC2CCCCC2)c1 (stereo not given),-,.,-,-,-,.,.
O=C(NCc1ccncc1)C(=O)NCC1OCCN1S(=O)(=O)c1ccc(F)cc1 (stereo not given),-,.,-,-,-,.,.
CC1CCCCC12NC(=O)N(CC(=O)Nc1ccc(OC(F)F)cc1)C2=O (stereo not given),-,.,.,.,-,.,.
CC(NS(=O)(=O)c1ccc2c(c1)CC(=O)N2C)c1ccccc1 (stereo not given),-,.,-,-,-,.,.
CC(=O)c1cccc(NC(=O)C2C(c3ccccc3)C2(Cl)Cl)c1 (stereo not given),-,-,-,-,-,28,32
O=C1Nc2ccccc2/C1=N\N=C\c1ccc(O)c(O)c1,-,-,-,-,-,19,16
CCc1nc2c(OCc3ccc(OC)cc3)cccn2c1N(C)C(=O)c1ccncc1,-,.,.,.,.,.,.
N#CC1=C(N)NC(SCC(=O)c2ccc(Br)cc2)=C(C#N)C12CCCCC2,-,-,-,-,-,15,-
O=C(NC1CCCCC1)c1cccc(OCc2ccccc2)c1,-,.,-,-,-,.,.
Cc1ccc(C(=O)NC(C#N)=C(Cl)Cl)cc1,.,-,.,.,.,22,21
N#CC1=C(N)NC(SCC(=O)c2ccc(Cl)cc2)=C(C#N)C12CCCC2,-,-,-,-,-,-,.
COc1ccc(CCC(=O)Nc2nc(C)c(C(=O)N(C)C)s2)cc1,-,.,-,-,-,.,.
CC/C(=C\C(=O)c1ccncc1)Nc1ccc(O)cc1,-,-,-,-,-,21,-
O=C(CN(C(=O)c1csnn1)c1ccc(F)c(Cl)c1)NC1CCCC1,-,.,-,-,-,.,.
Cc1cc2c3c([nH]c2cc1S(=O)(=O)NCc1ccc(CN2CCCCCC2)o1)CCCC3=O,-,.,-,-,-,.,.
COc1ccc2ccc3c(c2c1)N=CC1(O3)N(C)c2ccccc2C1(C)C (stereo not given),-,-,-,-,-,16,-
Cn1cc(C(=O)c2ccc(Cl)cc2Cl)cc1C(=O)N/N=C(\N)COc1ccc(Cl)cc1,-,-,-,-,-,18,20
O=S(=O)(c1ccc(NC(=S)N2CCOCC2)cc1)N1CCCCC1,-,.,.,.,.,.,.
SMILES,Rin1-Abl PPI inh,Hck Nef HTS,LYPLA1 counter,LYPLA2 counter,PREPL inhibitor,p97 ATPase inh,p97 inh conf
Cc1cccc(NC(=O)C2CCCN(S(=O)(=O)c3ccc4c(c3)oc(=O)n4C)C2)c1 (stereo not given),-,-,-,-,-,-,.
COCCNC(=S)N1CCN(C(=O)C(=O)Nc2ccc(C(=O)OC)cc2)CC1,-,-,-,-,-,-,.
O=C(CN(Cc1cccs1)C(=O)CNS(=O)(=O)c1ccc(F)cc1)NCC1CCCO1 (stereo not given),-,-,-,-,-,-,.
COc1cccc(Nc2ncnc3onc(-c4ccccc4OC)c23)c1,-,.,-,-,-,.,.
COc1ccc(NC(=O)c2cc(SC)ccc2Cl)cc1,-,-,-,-,-,16,-
CN(CC(=O)Nc1cccc(C#N)c1)Cc1ccc(Cl)cc1,-,-,-,-,-,-,.
CCOC(=O)C1CCCN(S(=O)(=O)c2cn(C)c(=O)n(C)c2=O)C1 (stereo not given),-,-,-,-,-,17,-
Clc1nc2c(-c3ccccc3)nnn2c2ccccc12,-,-,-,-,-,17,25
O=c1c2c3nc4ccccc4nc3n(Cc3ccccc3)c2ncn1Cc1ccco1,-,-,.,.,.,16,34
CN(C(=S)Nc1cccnc1)c1ccc(O)cc1,-,-,-,-,-,18,-
COc1ccc2c(c1)Cc1sc(NC(=O)c3ccccc3)nc1-2,-,-,-,-,-,18,-
Cc1cc(C)cc(C(=O)N2CCC(CCC(=O)NC3CC3)CC2)c1,-,.,-,-,-,.,.
Cn1cccc1CC(=O)N/N=C/c1ccco1,-,-,-,-,-,17,-
CC(C)c1ccc2c(c1)CCC1C(C)(CN)CCCC21C (stereo not given),-,-,-,-,-,22,-
COc1cccc(C(=O)NCc2ccc3c(c2)cc(C)n3C)c1,-,-,-,-,-,20,-
C(=N\Nc1nc(N2CCOCC2)nc(N2CCOCC2)n1)/c1ccco1,.,-,-,-,-,18,-
O=[n+]1c2c(n([O-])c3ccccc31)CCCC2,-,-,-,-,-,15,-
COc1ccc(N2C(=O)c3ccccc3C(C)(C)C2=O)cc1,-,.,-,-,-,.,.
COC(=O)c1c(-c2ccccc2)csc1N1C(=O)Nc2ccccc2N1O,-,-,-,-,-,15,23
N#Cc1c(-c2ccccc2)c(-c2ccccc2)nn(CC(=O)NNC(=O)Nc2ccc(Cl)cc2)c1=O,-,-,-,-,-,31,27
NCCCCC(N)c1cn([C@@H](CCC(=O)O)C(=O)N2CCNCC2)nn1 (stereo not given in full),-,.,-,-,-,.,.
O=C(O)c1ccccc1SCC(=O)N1c2ccccc2Sc2ccccc21,-,-,-,-,-,66,-
CCn1c(O)c(N=NC(=O)CNC(=O)c2cccnc2)c2ccccc21,-,.,.,.,.,.,.
CCOC(=O)C1(C)CCCCN1C(=O)c1cccnc1 (stereo not given),-,.,.,.,.,.,.
N#CCCn1[nH]c(-c2ccccc2)cc1=O,-,-,-,-,-,22,-
O=C(C#Cc1cccc([N+](=O)[O-])c1)c1ccccc1,-,-,-,-,-,21,25
COc1ccccc1CN1CC(C(=O)N(C)Cc2ccc(C)o2)CCC1=O (stereo not given),-,.,-,-,-,.,.
CC1CC(C)CN(S(=O)(=O)c2ccc(C(=O)OCC(=O)Nc3ccccc3)cc2)C1 (stereo not given),-,.,.,.,.,.,.
CCC(=O)c1c[nH]c(C(=O)N2CCOCC2)c1,-,.,-,-,-,.,.
O=C(COc1ncnc2cc([N+](=O)[O-])ccc12)NCCc1ccc(Cl)cc1,-,-,-,-,-,15,-
